Data: the supplement of paper PMC6555819

The sequences below were run on PXR homodimer (NR concentration 270 nM) (assay: PBM binding z-score (relative to random genomic background probes); higher = stronger binding; sequences stand for … in GC…GCGATTGACAGCGTAGAATGAAGG).
Method in brief: (§1)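 The probes on custom Agilent 4×180K protein-binding microarrays were double-stranded, with 34-nt variable regions bearing direct-repeat seeds, single-nucleotide variants, half-site ablations and random human genomic background sequences. Incubation lasted 1 h with ligand-free nuclear receptor dimers in PBS pH 7.4, 2% milk, 0.02% Triton X-100, 1 mM DTT, 0.2 mg/mL BSA and 0.4 mg/ml salmon testes DNA. Antibodies against each partner (one per run) detected bound dimers, and fluorescence scans were regression-normalized. Binding z-scores take the random background probes as reference.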

How did the PBM binding z-score turn out when CGAACTAGGTCAAGGACAGTGAGTCTCCGCACGC was run?
The PBM binding z-score was -0.0553.

How did the PBM binding z-score turn out when TCATATAGGTAAATGCTAGGTGACAGTCCGATCT was run?
The PBM binding z-score was 0.133.

How did the PBM binding z-score turn out when ATATGTAGGTTATCGTGTCATTCAGTTTGCGCAT was run?
Its PBM binding z-score is 0.812.

GCTTACGGGTCAAAGGTTATATCATGAATAGAAT was tested. Which PBM binding z-score did it give?
Its PBM binding z-score is 0.529.

For TCTTGTAGACCAACAGGAGGTTAAGAAAGATCGA, which PBM binding z-score is on record?
Its PBM binding z-score is 0.175.

With TCTGCTAGGTCAACGCTGGTCAGCTAATCTGCTA as the sequence, how does the PBM binding z-score read?
Its PBM binding z-score is -1.26.

For ATCTCTAGGTTACAAGTTCAGTGAAAGAGAGGAC, which PBM binding z-score is on record?
Its PBM binding z-score is 2.41.

For CCTGCTGGGTCAATGGTCAGCTAAAGCAGCTCGC, which PBM binding z-score is on record?
The PBM binding z-score was -0.552.

With TCATATAGGTAAGCAGGTGAAAGTCCGTAAGTTA as the sequence, how does the PBM binding z-score read?
The PBM binding z-score was 0.129.

CCTACTGGGCCAAAAAGGTCTTTGATGCCGATAA was tested. Which PBM binding z-score did it give?
The PBM binding z-score was -0.67.

For CGAACTAGGTCAAGGTCAAAGTCGGTTTGTGCCA, which PBM binding z-score is on record?
Its PBM binding z-score is 2.59.

With GTACCAAAGTGAATAGGTCGTTGATGAGTAGGCG as the sequence, how does the PBM binding z-score read?
Its PBM binding z-score is -0.196.

Which PBM binding z-score does the source give for GGAACGAGGGCAAGTTCATAGCAGAGTTTGATGG here?
The PBM binding z-score was 5.88.

ACTTACGGGGCAACGAGGTTATAGCACGCGTATA was tested. Which PBM binding z-score did it give?
Its PBM binding z-score is 0.644.

With GCTTACGGGGCAAAGGTTATAGCATGAATAGAAT as the sequence, how does the PBM binding z-score read?
Its PBM binding z-score is 0.0717.

With ATCTCTAGGTAAGACTGAGTTCAGTGAAGAACGC as the sequence, how does the PBM binding z-score read?
Its PBM binding z-score is 3.46.

Which PBM binding z-score does the source give for ATCGAAAGGTCCTGAGGTGAGTATACAGAAAGGC here?
The PBM binding z-score was -0.0977.

For TCGAGTAGGTTACCAATGGGGCATTGAGCTTTCT, which PBM binding z-score is on record?
Its PBM binding z-score is -0.707.

CCTACTGGGCCACGAAAGGTCATTGATTCAGTGA was tested. Which PBM binding z-score did it give?
Its PBM binding z-score is 2.06.

With CAAACTAGGTCACGAAAGGACAAAGTCGAATGAC as the sequence, how does the PBM binding z-score read?
Its PBM binding z-score is 0.691.

AGAATGAGGTAATTAAGATCAGGGAATTGCGGTC was tested. Which PBM binding z-score did it give?
Its PBM binding z-score is 0.153.

How did the PBM binding z-score turn out when ACTAGCTGGTCAGCTGAGGTCACACACAATTCGG was run?
The PBM binding z-score was 1.11.

ACTATTAGTGGAGACGAGGGCAACCGATAGGTTG was tested. Which PBM binding z-score did it give?
Its PBM binding z-score is 0.0964.

Which PBM binding z-score does the source give for CAGACTAGGTCAAGGTCAAAGTCGGTTTGTGCCA here?
The PBM binding z-score was 1.76.

With TTTTGTAGATCAATAGAGGTTAAGAAAGTGCGCT as the sequence, how does the PBM binding z-score read?
Its PBM binding z-score is 0.915.

CCTAGTTGGTTAGGAGGTCACACACCGGATATGA was tested. Which PBM binding z-score did it give?
Its PBM binding z-score is 1.84.

Which PBM binding z-score does the source give for CTGACTGGGGCAAGGTTACCATAACGCACAGCCA here?
The PBM binding z-score was 0.00598.

For GGAACGAGGGCAAAGTCGATAGCATCTGTCGACG, which PBM binding z-score is on record?
Its PBM binding z-score is -0.0717.

For TCATATATGTAATACAGGTGAAAGTCGGCATCTA, which PBM binding z-score is on record?
The PBM binding z-score was 0.494.

How did the PBM binding z-score turn out when CAAACTAGGTCAAAGGTGAAAGTCGAGCCAACCA was run?
The PBM binding z-score was 0.25.

CAAACTAGGTCAAGAGGTCTAAGTCCGCTTCCCG was tested. Which PBM binding z-score did it give?
Its PBM binding z-score is -0.00755.

For TTACCAAGGTGAAAGGTCGTTGTTGCACGCCTTG, which PBM binding z-score is on record?
Its PBM binding z-score is 0.253.

With CCGAGTTGGTTATGGGGCATTCAGGCAACGGTGA as the sequence, how does the PBM binding z-score read?
The PBM binding z-score was 0.402.

Which PBM binding z-score does the source give for CACCCTAGGTCAGGGCCAGTATAGGAGGAACGTT here?
Its PBM binding z-score is 0.00908.

AGAATGAGGTTATTAAGATCGGGGAATTGCGGTC was tested. Which PBM binding z-score did it give?
Its PBM binding z-score is 0.366.

How did the PBM binding z-score turn out when TGAATGATGTTAAAGATCAGGGAACGTGGCGTCG was run?
The PBM binding z-score was 0.0908.

For CAGCCTAGGTCAGGGCCAGTACAGGAGGAACGTT, which PBM binding z-score is on record?
The PBM binding z-score was -0.209.

TGAATGAGTTTATAAGATCAGGGAACGTTGCAAA was tested. Which PBM binding z-score did it give?
The PBM binding z-score was 0.318.

ATACCAAGGTAATCGTGAGGTCGTTGATACTAAC was tested. Which PBM binding z-score did it give?
Its PBM binding z-score is 1.36.

What follows are sequences tested on RARa:RXR (NR concentration 270 nM, RXRa partner concentration 90 nM) in the same assay as above.
Method in brief: as §1

Which PBM binding z-score does the source give for CGAACTAGGTCAAGGACAGTGAGTCTCCGCACGC here?
The PBM binding z-score was 1.87.

How did the PBM binding z-score turn out when TCATATAGGTAAATGCTAGGTGACAGTCCGATCT was run?
Its PBM binding z-score is 0.861.

For ATATGTAGGTTATCGTGTCATTCAGTTTGCGCAT, which PBM binding z-score is on record?
The PBM binding z-score was 1.16.

How did the PBM binding z-score turn out when GCTTACGGGTCAAAGGTTATATCATGAATAGAAT was run?
The PBM binding z-score was 8.44.

How did the PBM binding z-score turn out when TCTTGTAGACCAACAGGAGGTTAAGAAAGATCGA was run?
Its PBM binding z-score is 0.783.

With TCTGCTAGGTCAACGCTGGTCAGCTAATCTGCTA as the sequence, how does the PBM binding z-score read?
Its PBM binding z-score is 2.35.

For ATCTCTAGGTTACAAGTTCAGTGAAAGAGAGGAC, which PBM binding z-score is on record?
The PBM binding z-score was 2.03.

How did the PBM binding z-score turn out when CCTGCTGGGTCAATGGTCAGCTAAAGCAGCTCGC was run?
Its PBM binding z-score is 1.78.

TCATATAGGTAAGCAGGTGAAAGTCCGTAAGTTA was tested. Which PBM binding z-score did it give?
The PBM binding z-score was 0.662.

For CCTACTGGGCCAAAAAGGTCTTTGATGCCGATAA, which PBM binding z-score is on record?
The PBM binding z-score was -0.184.

How did the PBM binding z-score turn out when CGAACTAGGTCAAGGTCAAAGTCGGTTTGTGCCA was run?
Its PBM binding z-score is 5.41.

GTACCAAAGTGAATAGGTCGTTGATGAGTAGGCG was tested. Which PBM binding z-score did it give?
Its PBM binding z-score is 0.176.

Which PBM binding z-score does the source give for GGAACGAGGGCAAGTTCATAGCAGAGTTTGATGG here?
Its PBM binding z-score is 1.72.

ACTTACGGGGCAACGAGGTTATAGCACGCGTATA was tested. Which PBM binding z-score did it give?
The PBM binding z-score was 1.73.

GCTTACGGGGCAAAGGTTATAGCATGAATAGAAT was tested. Which PBM binding z-score did it give?
Its PBM binding z-score is 4.63.

For ATCTCTAGGTAAGACTGAGTTCAGTGAAGAACGC, which PBM binding z-score is on record?
The PBM binding z-score was 0.632.

For ATCGAAAGGTCCTGAGGTGAGTATACAGAAAGGC, which PBM binding z-score is on record?
Its PBM binding z-score is 0.895.

For TCGAGTAGGTTACCAATGGGGCATTGAGCTTTCT, which PBM binding z-score is on record?
Its PBM binding z-score is 0.00376.

CCTACTGGGCCACGAAAGGTCATTGATTCAGTGA was tested. Which PBM binding z-score did it give?
The PBM binding z-score was 5.9.

For CAAACTAGGTCACGAAAGGACAAAGTCGAATGAC, which PBM binding z-score is on record?
The PBM binding z-score was 3.22.

AGAATGAGGTAATTAAGATCAGGGAATTGCGGTC was tested. Which PBM binding z-score did it give?
The PBM binding z-score was 0.224.

For ACTAGCTGGTCAGCTGAGGTCACACACAATTCGG, which PBM binding z-score is on record?
Its PBM binding z-score is 4.93.

Which PBM binding z-score does the source give for ACTATTAGTGGAGACGAGGGCAACCGATAGGTTG here?
Its PBM binding z-score is 0.0871.

For CAGACTAGGTCAAGGTCAAAGTCGGTTTGTGCCA, which PBM binding z-score is on record?
Its PBM binding z-score is 5.07.

For TTTTGTAGATCAATAGAGGTTAAGAAAGTGCGCT, which PBM binding z-score is on record?
Its PBM binding z-score is 2.2.

For CCTAGTTGGTTAGGAGGTCACACACCGGATATGA, which PBM binding z-score is on record?
The PBM binding z-score was 4.45.

CTGACTGGGGCAAGGTTACCATAACGCACAGCCA was tested. Which PBM binding z-score did it give?
Its PBM binding z-score is 0.987.

With GGAACGAGGGCAAAGTCGATAGCATCTGTCGACG as the sequence, how does the PBM binding z-score read?
Its PBM binding z-score is 0.0883.

Which PBM binding z-score does the source give for TCATATATGTAATACAGGTGAAAGTCGGCATCTA here?
Its PBM binding z-score is 1.41.

How did the PBM binding z-score turn out when CAAACTAGGTCAAAGGTGAAAGTCGAGCCAACCA was run?
Its PBM binding z-score is 7.31.

How did the PBM binding z-score turn out when CAAACTAGGTCAAGAGGTCTAAGTCCGCTTCCCG was run?
The PBM binding z-score was 2.65.

With TTACCAAGGTGAAAGGTCGTTGTTGCACGCCTTG as the sequence, how does the PBM binding z-score read?
The PBM binding z-score was 5.2.

CCGAGTTGGTTATGGGGCATTCAGGCAACGGTGA was tested. Which PBM binding z-score did it give?
Its PBM binding z-score is 0.155.

For CACCCTAGGTCAGGGCCAGTATAGGAGGAACGTT, which PBM binding z-score is on record?
Its PBM binding z-score is 1.49.

How did the PBM binding z-score turn out when AGAATGAGGTTATTAAGATCGGGGAATTGCGGTC was run?
Its PBM binding z-score is 1.26.

With TGAATGATGTTAAAGATCAGGGAACGTGGCGTCG as the sequence, how does the PBM binding z-score read?
Its PBM binding z-score is -0.242.

For CAGCCTAGGTCAGGGCCAGTACAGGAGGAACGTT, which PBM binding z-score is on record?
Its PBM binding z-score is 1.03.

How did the PBM binding z-score turn out when TGAATGAGTTTATAAGATCAGGGAACGTTGCAAA was run?
The PBM binding z-score was 0.174.

With ATACCAAGGTAATCGTGAGGTCGTTGATACTAAC as the sequence, how does the PBM binding z-score read?
Its PBM binding z-score is 2.06.
